{"source": "the supplement of paper PMC7156485"}
{"system": "TDF", "experiment": "H1.0 immunofluorescence intensity relative to DMSO (% of DMSO); higher = stronger H1.0 induction, active = 120 or more", "conditions": "concentration: 10 µM; 24 h", "method_in_brief": "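HCC1569 and TDF cells were seeded at 800 per well in 384-well plates in RPMI with 10% FBS and treated with compounds at 10 µM for 24 h at 37 °C, in triplicate. After fixation in 3.7% formaldehyde, cells were stained with a rabbit anti-H1.0 antibody, an AlexaFluor 647 secondary and DAPI, and six fields per well were imaged at ×10. H1.0 nuclear intensity or cell number is given as percent of the plate control, using the median of replicates, with HCC1569 values smoothed for positional effects.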"}
{"smiles": "COc1ccc(C(=O)OC2CCC3(C)C4CCC5C6(O)CC(O)C7(O)C(CN8CC(C)CCC8C7(C)O)C6(O)CC53OC24O)cc1OC", "note": "(centres undefined) [Veratridine]", "H1.0 immunofluorescence intensity": "96.7 (inactive)"}
{"smiles": "CC1=NN=C(c2ccc(N)cc2)c2cc3c(cc2C1)OCO3.Cl", "H1.0 immunofluorescence intensity": "106 (inactive)"}
{"smiles": "CC(=O)c1c(O)c(C)c(O)c(Cc2c(O)c3c(c(C(=O)C=Cc4ccccc4)c2O)OC(C)(C)C=C3)c1O", "note": "[Rottlerin]", "H1.0 immunofluorescence intensity": "109 (inactive)"}
{"smiles": "CNC1CC(c2ccc(Cl)c(Cl)c2)c2ccccc21.Cl", "note": "(centres undefined) [Indatraline hydrochloride]", "H1.0 immunofluorescence intensity": "110 (inactive)"}
{"smiles": "COc1ccc(C(=O)c2c(C)n(CCN3CCOCC3)c3ccccc23)cc1", "note": "[Pravadoline]", "H1.0 immunofluorescence intensity": "98.4 (inactive)"}
{"smiles": "CN1C(=O)CCS(=O)(=O)C1c1ccc(Cl)cc1", "note": "(centres undefined) [Chlormezanone]", "H1.0 immunofluorescence intensity": "85.9 (inactive)"}
{"smiles": "CCC(C)CC(C)N", "note": "(centres undefined) [1,3-dimethylpentylamine]", "H1.0 immunofluorescence intensity": "99 (inactive)"}
{"smiles": "CCCN(CCC)CCc1c[nH]c2ccc(C(N)=O)cc12.O=C(O)C=CC(=O)O", "note": "[N,N-Dipropyl-5-carboxamidotryptamine maleate]", "H1.0 immunofluorescence intensity": "97 (inactive)"}
{"smiles": "Cl.Cl.Clc1cccc(N2CCNCC2)c1", "note": "[1-(3-Chlorophenyl)piperazine dihydrochloride]", "H1.0 immunofluorescence intensity": "105 (inactive)"}
{"smiles": "CCC1C2CC3C4N(C)c5ccccc5C45CC(C2C5O)N3C1O", "note": "(centres undefined) [Ajmaline]", "H1.0 immunofluorescence intensity": "96.9 (inactive)"}
{"smiles": "COc1ccc(CC2NCCc3cc(OC)c(OC)cc32)cc1OC.Cl", "note": "(centres undefined)", "H1.0 immunofluorescence intensity": "94.3 (inactive)"}
{"smiles": "NC(=O)CI", "note": "[Iodoacetamide]", "H1.0 immunofluorescence intensity": "134 (active)"}
{"smiles": "CC(N)Cc1c[nH]c2ccc(OCc3cccs3)cc12.Cl", "note": "(centres undefined)", "H1.0 immunofluorescence intensity": "87.9 (inactive)"}
{"smiles": "CC1CN(C2CCC(C#N)(c3ccc(F)cc3)CC2)CCC1(C(=O)O)c1ccccc1.Cl", "note": "(centres undefined) [Levocabastine.HCl]", "H1.0 immunofluorescence intensity": "102 (inactive)"}
{"smiles": "CC(=O)OCC1=C(C(=O)[O-])N2C(=O)C(NC(=O)CCCC(N)C(=O)[O-])C2SC1.[Zn+2]", "note": "(centres undefined) [Cephalosporin C zinc salt]", "H1.0 immunofluorescence intensity": "97.3 (inactive)"}
{"smiles": "Cc1c(N)nc(C(CC(N)=O)NCC(N)C(N)=O)nc1C(=O)NC(C(=O)NC(C)C(O)C(C)C(=O)NC(C(=O)NCCc1nc(-c2nc(C(=O)NCCC[S+](C)C)cs2)cs1)C(C)O)C(OC1OC(CO)C(O)C(O)C1OC1OC(CO)C(O)C(OC(N)=O)C1O)c1cnc[nH]1.O=S(=O)([O-])O", "note": "(centres undefined) [Bleomycin sulfate]", "H1.0 immunofluorescence intensity": "88.5 (inactive)"}
{"smiles": "CNC(=O)Oc1ccc2c(c1)C1(C)CCN(C)C1N2C.CNC(=O)Oc1ccc2c(c1)C1(C)CCN(C)C1N2C.O=S(=O)(O)O", "note": "(centres undefined) [Physostigmine sulfate]", "H1.0 immunofluorescence intensity": "90.4 (inactive)"}
{"smiles": "Oc1ccc2c3c1OC1C(O)CCC4(O)C(C2)N(CC2CCC2)CCC314", "note": "(centres undefined) [Nalbuphine]", "H1.0 immunofluorescence intensity": "89.2 (inactive)"}
{"smiles": "NC(C(=O)O)c1cc(=O)[nH]o1", "note": "(racemic)", "H1.0 immunofluorescence intensity": "92.2 (inactive)"}
{"smiles": "C=CCN1CCC23c4c5ccc(O)c4OC2C(=O)CCC3(O)C1C5.Cl", "note": "(centres undefined) [Naloxone hydrochloride]", "H1.0 immunofluorescence intensity": "97.1 (inactive)"}
{"smiles": "CC(=O)NC1CN2CCC(O)C2C(O)C1O", "note": "(centres undefined) [6-Acetamido-6-deoxy-castanospermine]", "H1.0 immunofluorescence intensity": "97.2 (inactive)"}
{"smiles": "C=C(C)C1CNC(C(=O)O)C1CC(=O)O", "note": "(centres undefined) [Kainic acid]", "H1.0 immunofluorescence intensity": "92.5 (inactive)"}
{"smiles": "CN1CC(CO)CC2c3cccc4[nH]cc(c34)CC21", "note": "(centres undefined) [9,10-Dihydrolysergol]", "H1.0 immunofluorescence intensity": "102 (inactive)"}
{"smiles": "CCCN1CC(CSC)CC2c3cccc4[nH]cc(c34)CC21.CS(=O)(=O)O", "note": "(centres undefined) [Pergolide methanesulfonate]", "H1.0 immunofluorescence intensity": "98.1 (inactive)"}
{"smiles": "COc1ccc2c(c1)=NC1=C(C)NCCC=21", "note": "[Harmaline]", "H1.0 immunofluorescence intensity": "97.5 (inactive)"}
{"smiles": "CC12NC(Cc3ccccc31)c1ccccc12.O=C(O)C=CC(=O)O", "note": "(single isomer, unassigned; (+)) [(+)-MK-801 hydrogen maleate]", "H1.0 immunofluorescence intensity": "98.6 (inactive)"}
{"smiles": "CCC1CN2CCc3cc(OC)c(OC)cc3C2CC1CC1NCCc2cc(OC)c(OC)cc21.Cl.Cl", "note": "(centres undefined) [Emetine dihydrochloride hydrate]", "H1.0 immunofluorescence intensity": "114 (inactive)"}
{"smiles": "O=S1(=O)N(CCN2CC=C(c3c[nH]c4cc(F)ccc34)CC2)c2cccc3c2N1CCC3", "H1.0 immunofluorescence intensity": "95.4 (inactive)"}
{"smiles": "CCC12C=CCN3CCC4(c5ccc(OC)cc5N(C)C4C(O)(C(=O)OC)C1OC(C)=O)C32", "note": "(centres undefined) [Vindoline]", "H1.0 immunofluorescence intensity": "91.7 (inactive)"}
{"smiles": "Cl.c1ccc2sc(C3(N4CCCCC4)CCCCC3)cc2c1", "note": "[BTCP hydrochloride]", "H1.0 immunofluorescence intensity": "88.2 (inactive)"}
{"smiles": "CN1CC(CO)C=C2c3cccc4[nH]cc(c34)CC21", "note": "(centres undefined) [Lysergol]", "H1.0 immunofluorescence intensity": "102 (inactive)"}
{"smiles": "CCCN(CCC)C1CCc2c(F)ccc(O)c2C1.Cl", "note": "(stereo not drawn) [R(+)-UH-301 hydrochloride]", "H1.0 immunofluorescence intensity": "89.2 (inactive)"}
{"smiles": "CS(=O)(=O)O.Oc1ccc2c3c1OC1c4oc5ccccc5c4CC4(O)C(C2)N(CC2CC2)CCC314", "note": "(centres undefined) [Naltriben methanesulfonate]", "H1.0 immunofluorescence intensity": "92.4 (inactive)"}
{"smiles": "CCC(C)C(=O)OC1C(O)C2C(CN3CC(C)CCC3C2(C)O)C2CC34OC5(O)C(OC(=O)C(C)(O)C(C)O)CCC3(C)C5C(OC(C)=O)C(OC(C)=O)C4C21O", "note": "(centres undefined) [Protoveratrine B]", "H1.0 immunofluorescence intensity": "106 (inactive)"}
{"smiles": "CC1(O)CC23CC(O)C4(O)C(CC(O)C4(C)C)C(C)(O)C2CCC1C3O", "note": "(centres undefined) [Grayanotoxin III]", "H1.0 immunofluorescence intensity": "91.9 (inactive)"}
{"smiles": "CC(C)(C)NCC(O)c1ccccc1Cl", "note": "(centres undefined) [Tulobuterol]", "H1.0 immunofluorescence intensity": "90.7 (inactive)"}
{"smiles": "Cc1cc(C(=O)CN2CCCC2)c(C)n1-c1ccc(F)cc1", "H1.0 immunofluorescence intensity": "99.9 (inactive)"}
{"smiles": "O=C1NC(=O)c2c1c1c3ccccc3[nH]c1c1[nH]c3ccccc3c21", "H1.0 immunofluorescence intensity": "79.9 (inactive)"}
{"smiles": "OCC1CCCN2CCCCC12", "note": "(centres undefined) [Lupinine]", "H1.0 immunofluorescence intensity": "96.3 (inactive)"}
